Screening results as filed in PubChem.
Most compounds without a hit are left out; they make up all but 3% or so of the library.
KLF5 inh: KLF5 expression inhibitors, primary screen, DLD-1 cells, luminescence; inhibition, % at 5 µM; 290,000 compounds, 0.23% hits; DLD-1 KLF5 promoter-luciferase reporter;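 active = inhibition above a per-plate limit of that plate's mean compound inhibition plus 3 SD, cut at about 60% in these data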;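 note: higher means less KLF5 promoter-driven luciferase light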
CSC inhib: cancer stem cell viability inhibitors, primary screen, luminescence; inhibition, % at 7.5 µM; cancer stem cell-like cells viability; 300,000 compounds, 1.1% hits; in the data active = inhibition above about 75%; inconclusive = no clear call, values can overlap the other calls; tested in HMLE shEcad cells
SKKanGAS inh: S. pyogenes SKKanGAS growth inhibitors in kanamycin, primary screen, streptokinase expression inhibitor project, SKKanGAS strain, BacTiter-Glo luminescence. 6 h. inhibition, % at 7.5 µM. 300,000 compounds, 1.3% hits. AID 1662, 2009;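 active = mean replicate score, as percent of positive control median, at least 50; inconclusive = mean below 50 but one replicate at or above 50; inactive = mean and every replicate below 50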;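 note: strain carries kanamycin resistance gene driven by streptokinase promoter and grows in 40 µg/ml kanamycin; loss of luminescence reflects streptokinase promoter inhibition or plain growth inhibition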
IEC-6 tox: cytotoxicity in IEC-6 intestinal epithelial cells, primary screen, cytotoxicity control for KLF5 inhibitor project, cell-based, luminescence. IEC-6 cytotoxicity, luminescence viability. inhibition, % at 5 µM. 290,000 compounds, 0.78% hits. AID 1825, 2009; in the data active = inhibition above about 22%
aSyn UTR inh: MLPCN primary screen, SNCA 5' untranslated region; alpha-synuclein 5'UTR reporter, inhibitor activity; inhibition, % (tested at 7.5 µM); 300,000 compounds, 0.82% hits; AID 1813, 2009; in the data active = inhibition above about 60%; inconclusive = no clear call, values can overlap the other calls;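 note: H4 neuroglioblastoma cells stably carrying SNCA 5'UTR luciferase fusion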
Of the large screens only hits and unclear results are named; the others gave an inactive call.

COCCCNC(=O)c1c(NC(=O)c2ccco2)n(Cc2ccccc2)c2nc3ccccc3nc12	none (no result: CSC inhib)
Cc1cc(OCC(=O)N2CCC(C(N)=O)CC2)c2c3c(c(=O)oc2c1)CCCC3	none
NC(N)=N/N=C/c1ccc(N(c2ccccc2)c2ccccc2)cc1	CSC inhib 110.4, SKKanGAS inh 105.2, aSyn UTR inh 137.8
CCCC12CN3CC(CCC)(CN(C1)C3c1ccccn1)C2=O (centres undefined)	SKKanGAS inh 74.9
CCCCCn1c(=O)c(C(=O)Nc2nc(CC(=O)OCC)cs2)c(O)c2ccccc21	SKKanGAS inh 71.0
CNP(=O)(Oc1ccccc1)OC12CC3CC(CC(C3)C1)C2 (centres undefined)	none
COc1ccc(/C=N\N=C(N)N)cc1	none
COc1cccc(-c2sc3ccccc3c2-c2ccc(OCCN3CCOCC3)cc2)c1	CSC inhib 104.0 (no result: KLF5 inh, SKKanGAS inh, IEC-6 tox, aSyn UTR inh)
COC(=O)C1=C(c2cccc(C#N)c2)C[C@@H]2CC[C@H]1N2C(=O)NC1CCCCC1	none (no result: KLF5 inh, SKKanGAS inh, IEC-6 tox, aSyn UTR inh)
Cc1ccc(N2C(=O)NC(=O)/C(=C\C=C\c3ccco3)C2=O)cc1	CSC inhib 79.4
CCOC(=O)c1c(-c2ccc(OC)cc2)oc2ccc(OC(=O)N(C)C)cc12	CSC inhib 76.1
CCCC/C(C)=C/[C@@H](NP(=O)(c1ccccc1)c1ccccc1)c1ccccc1	CSC inhib 113.6, SKKanGAS inh 73.4
Cc1nc2ncnn2c(C)c1CCC(=O)N1CCC2(CC1)OCCO2	none
COC(=O)C1=C(c2ccc(F)cc2F)C[C@@H]2CC[C@H]1N2C(=O)NCCOc1ccc(OC)cc1	none (no result: KLF5 inh, SKKanGAS inh, IEC-6 tox, aSyn UTR inh)
COC(=O)C1=C(c2c(C)noc2C)C[C@@H]2CC[C@H]1N2C(=O)N1CCCC1	none (no result: KLF5 inh, SKKanGAS inh, IEC-6 tox, aSyn UTR inh)
CC(C)[C@]12O[C@H]1[C@@H]1O[C@]13[C@]1(O[C@H]1C[C@H]1C4=C(CC[C@@]13C)C(=O)OC4)[C@@H]2O	KLF5 inh 104.4, IEC-6 tox 96.8, aSyn UTR inh 124.0
Clc1ccc(CSC(Cn2ccnc2)c2ccc(Cl)cc2Cl)cc1 (centres undefined)	none (no result: SKKanGAS inh)
CC1(C)C[C@H]2C=C(C=O)[C@]3(C=O)C[C@]3(C)[C@H]2C1	aSyn UTR inh 116.9
O=C1Nc2ccc(Br)cc2C(c2ccc(Cl)cc2)=NC1O (centres undefined)	none
CC1CCCCC1NC1CCN(C)CC1 (centres undefined)	none
CC[C@]12C=CCN3CCC4(c5cc(Br)c(OC)cc5N(C)C4[C@@](O)(C(=O)OC)[C@@H]1OC(C)=O)C32 (some centres undefined)	none
CC(C)(C)c1ccc(O)c(N=Cc2c(O)ccc3ccccc23)c1	SKKanGAS inh 86.7
C[C@@H]1O[C@@H](O[C@H]2C[C@@H](O)[C@]3(CO)[C@@H]4C(CC[C@]3(O)C2)[C@@]2(O)CC[C@H](C3COC(=O)C3)[C@@]2(C)C[C@H]4O)[C@H](O)[C@H](O)[C@H]1O (some centres undefined)	CSC inhib 83.4 (no result: KLF5 inh, SKKanGAS inh, IEC-6 tox, aSyn UTR inh)
CN1CCN(c2ccc(S(C)(=O)=O)cc2[N+](=O)[O-])CC1	none
CC(C#N)CCC#N (centres undefined)	none (no result: KLF5 inh, SKKanGAS inh, IEC-6 tox, aSyn UTR inh)
CCCCCCC(C)(C)c1ccc([C@@H]2C[C@H](O)CC[C@H]2CCCO)c(O)c1	CSC inhib 103.2 (no result: KLF5 inh, SKKanGAS inh, IEC-6 tox, aSyn UTR inh)
COc1ccc(-n2c(CN3CCOCC3)nc3ccccc3c2=O)c(OC)c1	none
CC1COC2N=C(N[N+](=O)[O-])NC2O1 (centres undefined)	none
CCCCCn1c(=O)c(C(=O)Nc2ccccc2C)c(O)c2ccccc21	none
CN1CCN(c2ccc([N+](=O)[O-])c3no[n+]([O-])c23)CC1	CSC inhib 104.3, SKKanGAS inh 104.4, IEC-6 tox 90.3, aSyn UTR inh 97.8
CCCCn1c(=O)c(C(=O)Nc2nnc(C(C)C)s2)c(O)c2ccccc21	SKKanGAS inh 94.8
Cc1oc2ccc(OC(=O)N(C)C)cc2c1C(=O)OC(C)C	none
COC(=O)C1=C(c2cccc(OCc3ccccc3)c2)C[C@@H]2CC[C@H]1N2C(=O)NCc1cccc(C(F)(F)F)c1	none (no result: KLF5 inh, SKKanGAS inh, IEC-6 tox, aSyn UTR inh)
COc1ccc(C(=O)C2CCCN(C3CSCCSC3)C2)c(OC)c1 (centres undefined)	CSC inhib 77.5
CCCC12CN3CCN(C1)CC(CCC)(C3)C2=O	none
Cc1ccccc1[N+](=O)[O-]	none (no result: KLF5 inh, SKKanGAS inh, IEC-6 tox, aSyn UTR inh)
CCCCCCn1c(=O)c(C(=O)Nc2ncccc2C)c(O)c2ccccc21	SKKanGAS inh 94.2
COC(=O)C1=C(c2ccc(-c3ccccc3)c(F)c2)C[C@@H]2CC[C@H]1N2C(=O)NCCOc1ccccc1	none (no result: KLF5 inh, SKKanGAS inh, IEC-6 tox, aSyn UTR inh)
Clc1ccc(COC(Cn2ccnc2)c2ccc(Cl)cc2Cl)cc1 (centres undefined)	SKKanGAS inh 74.3
CCCCn1c(=O)c(C(=O)Nc2ncccc2C)c(O)c2ccccc21	SKKanGAS inh 107.1
Cc1cc([N+](=O)[O-])c2ccccc2[n+]1[O-]	KLF5 inh 71.1, IEC-6 tox 100.9, aSyn UTR inh 126.7
CC1CCC(C(C)C)C(OC(=O)Cn2c(COc3ccccc3)[n+](C)c3ccccc32)C1 (centres undefined)	CSC inhib 98.3, aSyn UTR inh 66.5
Cc1nn(-c2ccccc2)c(Cl)c1C1C(C#N)=C(N)Oc2c1c(=O)oc1ccccc21 (centres undefined)	SKKanGAS inh 108.3
CC(C)=CCc1c(O)cc2c(c1O)C(=O)CC(c1ccc(O)cc1)O2 (centres undefined)	CSC inhib 98.6, SKKanGAS inh 50.2 (no result: KLF5 inh, IEC-6 tox)
CCCCCCn1c(=O)c(C(=O)Nc2nnc(C)s2)c(O)c2ccccc21	none
O=[N+]([O-])c1ccc(Cl)cc1	none (no result: KLF5 inh, SKKanGAS inh, IEC-6 tox, aSyn UTR inh)
O=C(Nc1ccc(F)c([N+](=O)[O-])c1)N1C[C@H]2C[C@@H](C1)c1cccc(=O)n1C2	none
O=c1c2ccccc2nc(/C=C/c2ccccc2O)n1-c1ccccc1O	none
CCCCCP(=O)(O)c1ccccc1	none
COc1ccc(C2NCc3ccc4c(c3-n3cccc32)OCO4)cc1O (centres undefined)	IEC-6 tox 73.8, aSyn UTR inh inconclusive
c1ccc2c(c1)Sc1ccccc1N2CC1CN2CCC1CC2 (centres undefined)	none
CCCCn1c(=O)c(C(=O)Nc2ccccc2)c(O)c2ccccc21	none
O=c1c2ccccc2nc(/C=C/c2ccccc2F)n1-c1ccccc1O	CSC inhib 98.4
COCCNC(=O)c1c(NC(=O)c2ccc(Br)o2)n(Cc2ccccc2)c2nc3ccccc3nc12	SKKanGAS inh 61.3
Cc1nc2cc(-c3ccccc3)nn2c(C)c1CCC(=O)N1CCC2(CC1)OCCO2	aSyn UTR inh 79.3
O=C1NC(=O)N(c2ccccc2)C(=O)/C1=C/C=C/c1ccco1	CSC inhib 88.2
O=C(CN1CCCC1)Nc1ccc(Cl)cc1C(=O)c1ccccc1	CSC inhib 85.0
Cc1cccc(N2C(=O)NC(=O)/C(=C\C=C\c3ccco3)C2=O)c1	CSC inhib inconclusive
CCCCCn1c(=O)c(C(=O)NC(C)c2ccccc2)c(O)c2ccccc21 (centres undefined)	none
CC(ON1CC1(C(F)(F)F)C(F)(F)F)(C(N)=O)C(N)=O (centres undefined)	none
